High-throughput results deposited in PubChem by National Center for Advancing Translational Sciences (NCATS).
Sampled rows, rich in hits. Any-hit rate of the full collection: about 2.3%.
Giardia killer: kills Giardia lamblia | Giardia lamblia trophozoite viability | activity change, % at 7.66 µM, hits read low | hit rate 0.15% among 340,000; in the data active = activity change below about -80%; inconclusive = between about -30% and that limit;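 also: parasites exposed to compound for two days anaerobically before the ATP read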
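Giardia trophozoites, 100 cells per well, were exposed to compounds for 48 hrs at 37 deg C under anaerobic conditions; viability was then read as ATP content by bioluminescence after 15-30 min at room temperature.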
TRPV1 potentiator: human TRPV1 potentiation. Q8NER1. AID 540277. potentiation, % at 8.33 µM. hit rate 0.02% among 320,000. TRPV1-expressing cells, Fluo-8 calcium influx, capsaicin EC20 potentiation; in the data active = potentiation above about 80%; inconclusive = between about 30% and that limit
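Fluo-8 calcium influx in TRPV1-expressing cells, kinetic read (ex 480/em 520 nm). Compound added and read 3 min for agonist activity, followed by capsaicin at EC20 final and 2 min further read for enhancement.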
FUS suppressor: rescues growth of FUS-expressing yeast; hit rate 0.24% among 390,000; S. cerevisiae FUS-expressing, growth rescue, OD600, 24 h; Potency, µM (highest dose often 76.6 µM), hits mostly activators; also: nearly all actives have a fitted effect of over 55% in size
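Steps: raffinose overnight preculture; dilution to OD 0.005 in 2% galactose minimal medium; compound addition (concentration series); 24hr at 30C, 99% humidity; absorbance read at 600 nm.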
TRPV1 agonist: human TRPV1 agonism | hit rate 0.19% among 320,000 | Q8NER1 | TRPV1-expressing cells, Fluo-8 calcium influx, agonist mode | activation, % at 8.33 µM | AID 540275; in the data active = activation above about 80%; inconclusive = between about 30% and that limit
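Cells expressing TRPV1 were dye-loaded with Fluo-8 and read kinetically: 10 s baseline, 3 min after compound (agonist portion), then 2 min after EC20 capsaicin (allosteric enhancer portion). Calcium-bound dye fluorescence at 480/520 nm.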
ELG1 DNA repair: blocks ELG1-dependent DNA repair in HEK293T cells. HEK293T ELG1-luciferase reporter, luminescence, 16 h; DNA damage induced by 5-fluorouridine. Potency, µM (titrated, usually from 46.1 µM), usual class: inhibitors. hit rate 2.3% among 330,000. AID 504467; also: nearly all actives have a fitted effect of over 55% in size
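Overnight (16 hr) co-exposure of 2,000 cells/well to 5-fluorouridine and compound at 37 °C preceded detection. Luciferase was quantified via ONE-Glo luminescence; loss of signal denotes inhibition.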
Of the large screens only hits and unclear results are named; the others gave an inactive call. Unless noted, calls follow the shape of the dose curve; as a rule, active = well fitted curve in the direction sought with a large enough effect; inconclusive = small, poorly fitted or top-dose-only effect, or another doubt; inactive = no such curve, though single readings can be large; an effect the other way counts as inactive or inconclusive.

COc1ccc(NC(=O)c2ccc3c(=O)n4c(nc3c2)CCCCC4)cc1	ELG1 DNA repair inconclusive
COc1cc(OC)cc(C(=O)N(Cc2ccco2)Cc2cccs2)c1	none (no result: TRPV1 potentiator, FUS suppressor, TRPV1 agonist, ELG1 DNA repair)
O=C(COc1cccnc1[N+](=O)[O-])Nc1ccc2c(c1)OC(F)(F)O2	Giardia killer -84 (no result: FUS suppressor)
CCc1ccccc1NC(=O)CN1CCN(C(=O)c2ccc(OCc3cn4ccccc4n3)cc2)CC1	ELG1 DNA repair 6.51µM
Cc1nn(-c2ccccc2)c(C)c1NC(=O)COc1ccc(Br)cc1Cl	ELG1 DNA repair 23µM
O=C(NCCc1ccccc1)c1ccc(CSc2nc3cccnc3n2Cc2ccccc2)cc1	none (no result: Giardia killer, TRPV1 potentiator, TRPV1 agonist, ELG1 DNA repair)
Cc1ccc2[nH]c(C)c(/C=C/c3cc[n+](C)cc3)c2c1	Giardia killer inconclusive, ELG1 DNA repair 2.59µM
CN(CCc1ccccc1)C(=O)c1cccc(NC(=O)Cc2cccc([N+](=O)[O-])c2)c1	ELG1 DNA repair 23µM (no result: TRPV1 potentiator, TRPV1 agonist)
COc1ccc([C@@H]2[C@@H]3C(=O)N(C(C)(C)C)C(=O)[C@@H]3[C@]3(Cc4ccccc4)C(=O)N(c4ccccc4)C(=O)N23)cc1	none
